Measurements reported in PubChem BioAssay (NCI).
The panel holds about 83,000 compounds, 20% with a hit somewhere; the sample as a whole holds those more often.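 Negative percent growth values reflect cell death: -40 means 40% of the cells present at the start died, and -100 means all died.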 Active and inactive are the calls of the source. How the source made its calls: active means growth percent below 10; inactive means the rest.

Assays:
Experiment in all cases: NCI-60 one-dose screen, 48 h (100 = growth as untreated, 0 = no growth, -100 = all killed)
Settings in all cases: 10 µM
[1] = system: NCI-H23 lung
[2] = system: NCI-H226 lung
[3] = system: NCI-H322M lung
[4] = system: HOP-62 NSCLC
[5] = system: NCI-H460 lung
[6] = system: NCI-H522 lung
[7] = system: A549/ATCC NSCLC
[8] = system: 786-0 renal
[9] = system: COLO 205 colon
[10] = system: DU-145 prostate
[11] = system: K-562 leukemia
[12] = system: MALME-3M melanoma
[13] = system: MDA-MB-231 breast
[14] = system: RXF 393 renal
[15] = system: SF-268 CNS
[16] = system: SF-295 CNS
[17] = system: SF-539 CNS
[18] = system: UACC-257 melanoma
[19] = system: M14 melanoma
[20] = system: HCT-15 colon

Measured: growth

N#CCCN1C/C(=C/c2ccc(Br)cc2)C(=O)/C(=C/c2ccc(Br)cc2)C1
active: [1] -30.8% | [2] -77.6% | [3] -23.2% | [4] -59.4% | [5] -55.2% | [6] -68.4% | [7] -37.6% | [8] -67.9% | [9] -93.9% | [10] -48.4% | [11] 3.42% | [12] -48.4% | [13] -39.4% | [14] -89.1% | [15] -36.2% | [16] -20.2% | [17] -55.1% | [18] -33.5% | [19] -55.1% | [20] 0.513%

C[C@@H]1C=C2C(=O)O[C@@H]3CC[C@H](C1)[C@]23O
active: [6] 2.22% | [10] -25.9% | [14] 9.76%
inactive: [1] 80.6% | [2] 106% | [3] 82.5% | [4] 71.7% | [5] 80.9% | [7] 67.1% | [8] 103% | [9] 74% | [11] 27.5% | [12] 93.2% | [13] 89% | [15] 93.3% | [16] 114% | [17] 90.8% | [18] 46.8% | [19] 80.2% | [20] 62.5%

CC1(C)N=C(N)N=C(N)N1c1ccc(CCc2ccccc2)c(Cl)c1
active: [6] 1.84% | [18] 3.1%
inactive: [1] 21.4% | [2] 32.4% | [3] 28.7% | [4] 26.3% | [5] 10.1% | [7] 10.4% | [8] 20.3% | [9] 16% | [10] 27.1% | [11] 11.2% | [12] 43.3% | [13] 39.7% | [14] 44% | [15] 21.1% | [16] 17.7% | [17] 21.8% | [19] 20.5% | [20] 39.7%

C=C(Cl)[C@@](Cl)(CBr)CC[C@@H](Br)C(C)(C)Cl
active: [3] -98.1% | [4] -93.2% | [5] -47.7% | [7] -6.36% | [8] -65.5% | [9] -70.3% | [10] -94.3% | [11] 8.41% | [13] -78.2% | [14] -5.37% | [15] 1.89% | [16] -48.4% | [17] -81.9% | [18] -66.7% | [20] -63.8%
inactive: [1] 83.2% | [2] 105% | [6] 85.1% | [12] 102% | [19] 89.1%

COc1cc(Cl)cc(-c2nn(-c3cccc(NC(=O)Nc4ccc(Cl)c(C(F)(F)F)c4)c3)cc2-c2ccncc2)c1
active: [1] 0.301% | [2] -2.82% | [5] 2.76% | [6] -10.4% | [7] 5.2% | [8] -4.76% | [9] -48.3% | [11] 8.93% | [12] -19.8% | [13] -30.8% | [14] -29.9% | [16] -7.48% | [17] -1.17% | [18] -25.9% | [19] 3.99% | [20] 7.28%
inactive: [3] 18.7% | [4] 13.5% | [10] 15.2% | [15] 22.9%

CC/C(=C(/c1ccc(OCCN(C)C)cc1)c1ccc(OC(=O)CCC(=O)c2c(C)[nH]c(/C=C3\N=C(c4ccc[nH]4)C=C3OC)c2C)cc1)c1ccccc1
active: [6] -0.572% | [11] 0.3% | [12] -9.96% | [13] -30% | [19] -66.6% | [20] 3.7%
inactive: [1] 52.3% | [2] 23.4% | [3] 75.3% | [4] 28% | [5] 51% | [7] 11% | [8] 21.4% | [9] 28.3% | [10] 21.4% | [14] 15.2% | [15] 31.2% | [16] 33.5% | [17] 49.7% | [18] 45.5%

COC(=O)C1=NNC(=S)N(c2cc(C)[nH]n2)C(=O)C1
inactive: [1] 99.1% | [2] 99.7% | [3] 94.5% | [4] 115% | [5] 111% | [6] 103% | [7] 106% | [8] 96.9% | [9] 116% | [10] 107% | [11] 93.7% | [12] 93.2% | [13] 110% | [14] 111% | [15] 102% | [16] 96.3% | [17] 102% | [18] 100% | [19] 102% | [20] 102%

CCN(CC)CCNC(=O)c1ccc(NC(C)=O)cc1
inactive: [1] 94.5% | [2] 110% | [3] 105% | [4] 103% | [5] 113% | [6] 111% | [7] 98.5% | [8] 108% | [9] 112% | [10] 119% | [11] 99.2% | [12] 103% | [13] 91.8% | [14] 109% | [15] 109% | [16] 104% | [17] 107% | [18] 117% | [19] 109% | [20] 101%

COc1cc(Cl)cc(-c2nn(-c3cccc(NC(=O)Nc4cc(C(F)(F)F)cc(C(F)(F)F)c4)c3)cc2-c2ccncc2)c1
active: [1] -6.14% | [2] -5.97% | [4] -41.1% | [5] 0.241% | [6] -15.6% | [7] 5.14% | [8] -26.9% | [9] -64% | [11] 6.4% | [12] -19.2% | [13] -75% | [14] -29.3% | [16] -43.2% | [17] -17.7% | [18] -25.6% | [19] 1.22% | [20] 6.21%
inactive: [3] 11% | [10] 13.1% | [15] 14.2%

CCOCC(=O)C(C#N)c1ccc(Cl)c(Cl)c1 (stereo not given)
inactive: [1] 106% | [2] 88.8% | [3] 102% | [4] 90.9% | [5] 107% | [6] 94.4% | [7] 101% | [8] 101% | [9] 115% | [10] 113% | [11] 94.6% | [12] 106% | [13] 105% | [14] 94.8% | [15] 106% | [16] 89.3% | [17] 94.8% | [18] 92% | [19] 113% | [20] 89.9%

O=C1/C(=C/c2ccc([N+](=O)[O-])o2)Oc2ccccc21
active: [1] -8.25% | [6] -79.6% | [8] -38.5% | [9] -66% | [10] -8.6% | [11] 1.24% | [12] -40.6% | [13] -17.3% | [14] -74.9% | [15] -10.8% | [17] -40.7% | [18] -8.85% | [20] 1.63%
inactive: [2] 23.9% | [3] 91.6% | [4] 62.2% | [5] 31.8% | [7] 62.5% | [16] 79.2% | [19] 13.8%

C#Cc1ccc(-n2c(/C=C/c3ccc(O)c(OC)c3)nc3ncccc3c2=O)cc1
inactive: [1] 102% | [2] 93.9% | [3] 98.2% | [4] 95.3% | [5] 103% | [6] 79% | [7] 90.3% | [8] 105% | [9] 109% | [10] 111% | [11] 80% | [12] 95% | [13] 98.5% | [14] 100% | [15] 95% | [16] 104% | [17] 97.2% | [18] 87.8% | [19] 101% | [20] 90.5%

COc1ccc(-c2cc(/C=C3\C(=O)Nc4ccc(OC)cc43)[nH]n2)cc1
inactive: [1] 67.1% | [2] 69.8% | [3] 53.9% | [4] 50.7% | [5] 16.4% | [6] 11.1% | [7] 40.6% | [8] 65.3% | [9] 13% | [10] 40.4% | [11] 15.6% | [12] 35.1% | [13] 59.2% | [14] 48% | [15] 42% | [17] 24.8% | [18] 68.8% | [19] 35.7% | [20] 22.8%
active: [16] 1.93%

Nc1nc(Nc2ccccc2)n[nH]1
inactive: [1] 94.7% | [2] 96.8% | [3] 108% | [4] 92.3% | [5] 108% | [6] 17.7% | [7] 34.8% | [8] 101% | [9] 114% | [10] 117% | [11] 98.6% | [12] 98.5% | [13] 105% | [14] 104% | [15] 112% | [16] 98.1% | [17] 94.2% | [19] 96.5% | [20] 93.8%
active: [18] -7.13%

O=C1C(c2ccccc2)C2C=CC(C2)N1O (stereo not given)
inactive: [1] 105% | [2] 101% | [3] 102% | [4] 105% | [5] 111% | [6] 96.4% | [7] 112% | [8] 102% | [9] 104% | [10] 114% | [11] 96.9% | [12] 109% | [13] 102% | [14] 104% | [15] 107% | [16] 122% | [17] 113% | [18] 105% | [19] 111% | [20] 106%

CC(C)=NNc1ncnc2c1ncn2C1OC(CO)C(O)C1O (stereo not given)
inactive: [1] 31.7% | [2] 32% | [6] 14.8% | [7] 14.3% | [8] 35% | [10] 12.8% | [11] 14.8% | [13] 19.3% | [14] 23.1% | [15] 40.9% | [17] 35.3% | [18] 73.9% | [19] 35.8% | [20] 12.6%
active: [3] -1.85% | [4] 7.08% | [5] -2.28% | [9] 3.97% | [12] -15.8% | [16] 8.82%
